# What was measured:
# Details in all cases: concentration: 1 μM, replicates: in singlicate; n = 1
# LTK = system: LTK
# LYN = system: LYN
# LZK = system: T1, LZK
# T1 construct: gene MAP3K13
# MAK = system: MAK
# MAP3K15 = system: MAP3K15
# MAP3K1 = system: MAP3K1
# MAP3K2 = system: MAP3K2
# MAP3K3 = system: MAP3K3
# MAP3K4 = system: MAP3K4
# MAP4K2 = system: MAP4K2
# MAP4K3 = system: MAP4K3
# MAP4K4 = system: MAP4K4
# MAP4K5 = system: MAP4K5
# MAPKAPK2 = system: MAPKAPK2
# MAPKAPK5 = system: MAPKAPK5
# MARK1 = system: MARK1
# MARK2 = system: MARK2
# MARK3 = system: MARK3
# MARK4 = system: MARK4
# MAST1 = system: MAST1
# 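Also: KINOMEscan kinase panel screen.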
SMILES,%Inh (LTK),%Inh (LYN),%Inh (LZK),%Inh (MAK),%Inh (MAP3K15),%Inh (MAP3K1),%Inh (MAP3K2),%Inh (MAP3K3),%Inh (MAP3K4),%Inh (MAP4K2),%Inh (MAP4K3),%Inh (MAP4K4),%Inh (MAP4K5),%Inh (MAPKAPK2),%Inh (MAPKAPK5),%Inh (MARK1),%Inh (MARK2),%Inh (MARK3),%Inh (MARK4),%Inh (MAST1)
Cl.Nc1ncnc2occ(-c3ccc(NC(=O)Nc4cc(C(F)(F)F)ccc4F)cc3)c12 [SB-707548],97.2%,75%,40%,6%,5%,34%,8%,17%,25%,62%,77%,92.9%,99.7%,15%,0%,0%,32%,26%,0%,0%
Cc1cccc(-c2nc(Nc3ccc4ncsc4c3)c3ccccc3n2)n1 [GW867588],7%,0%,7%,0%,0%,0%,8%,6%,0%,0%,9%,3%,4%,0%,0%,6%,0%,0%,9%,21%
Cc1nnc(-c2ccc3occ(-c4ccc(C(C)O)cc4)c3c2)o1 (centres unmarked),0%,18%,0%,0%,0%,10%,3%,19%,9%,20%,7%,12%,15%,21%,19%,7%,16%,0%,8%,0%
COc1cc2c(cc1OC[C@@H](O)CO)ncc1c3ccc(C#N)cc3[nH]c21,0%,0%,8%,0%,42%,0%,0%,6%,0%,17%,20%,27%,3%,0%,0%,0%,10%,0%,0%,62%
[2H]C([2H])(c1cccc(C(F)(F)F)c1C)n1ccn2c(=O)nc(N3CCOCC3)cc12 [GSK2336394],19%,0%,0%,17%,0%,0%,5%,0%,25%,0%,0%,6%,0%,22%,0%,0%,0%,0%,2%,0%
Cn1cc(-c2ccc3c(c2)CCN3C(=O)Cc2ccccc2Cl)c2c(N)ncnc21 [GSK2608885],55%,99.2%,0%,16%,0%,7%,91.1%,82%,86%,10%,70%,58%,96.3%,0%,3%,16%,0%,46%,19%,0%
CCCCCc1nc2c(N)ncnc2n1CCCCC [SKF-97255],6%,0%,0%,0%,0%,18%,29%,0%,10%,0%,2%,0%,0%,0%,0%,24%,0%,20%,31%,25%
Cc1c(Cn2c(C)nn3c(=O)cc(N4CCOC(C)C4)nc23)cccc1C(F)(F)F (centres unmarked) [GSK2344444],0%,0%,0%,15%,10%,16%,9%,0%,0%,0%,0%,18%,16%,1%,0%,0%,0%,0%,0%,0%
C[C@@H](Oc1cc(-n2cnc3ccc(NC(=O)NC(C)(C)C)cc32)sc1C(N)=O)c1ccccc1Cl [GSK346294],13%,4%,37%,0%,0%,35%,0%,0%,0%,0%,0%,2%,0%,12%,0%,1%,0%,0%,9%,0%
COC(=O)Nc1nc2cc(Oc3ccc(NC(=O)Nc4cc(F)ccc4F)cc3)ccc2[nH]1.Cl [GW701424],0%,19%,37%,18%,0%,0%,2%,0%,0%,0%,0%,0%,0%,13%,0%,0%,0%,3%,0%,5%

# — article PMC5540273 (PLoS ONE, 2017)
